Source: ChEMBL document CHEMBL5308504, “Tm Shift (DSF) assay results for EUbOPEN Chemogenomics Library” (2023)
Several values for one entry are separate records, joined by “and”; a condition that tells them apart may be missing. Equal values may be shown once.

What was measured:
Conditions in all cases: Compound concentration 20.0 uM, Protein concentration 2.0 uM, Result type QC Liability
[1] = molecular target: Tyrosine-protein kinase ABL1 (Homo sapiens) (UniProt P00519)
[2] = molecular target: Cyclin-dependent kinase 2 (Homo sapiens) (UniProt P24941)
[3] = molecular target: Casein kinase I isoform delta (Homo sapiens) (UniProt P48730)
Chain of Casein kinase I isoform delta (Homo sapiens) (P48730 whole entry, looked up, canonical isoform): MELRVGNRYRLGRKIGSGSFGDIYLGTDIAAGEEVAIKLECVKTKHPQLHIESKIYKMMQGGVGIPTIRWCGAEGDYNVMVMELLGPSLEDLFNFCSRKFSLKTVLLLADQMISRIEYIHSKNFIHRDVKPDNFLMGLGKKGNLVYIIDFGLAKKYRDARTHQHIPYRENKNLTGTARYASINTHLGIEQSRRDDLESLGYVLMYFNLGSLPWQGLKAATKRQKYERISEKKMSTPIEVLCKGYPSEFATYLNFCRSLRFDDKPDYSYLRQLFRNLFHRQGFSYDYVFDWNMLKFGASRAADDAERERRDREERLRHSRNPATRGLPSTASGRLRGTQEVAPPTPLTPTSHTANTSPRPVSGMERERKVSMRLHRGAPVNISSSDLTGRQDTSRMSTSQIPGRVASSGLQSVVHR

[4] = molecular target: Glycogen synthase kinase-3 beta (Homo sapiens) (UniProt P49841)
Chain of Glycogen synthase kinase-3 beta (Homo sapiens) (P49841 whole entry, looked up): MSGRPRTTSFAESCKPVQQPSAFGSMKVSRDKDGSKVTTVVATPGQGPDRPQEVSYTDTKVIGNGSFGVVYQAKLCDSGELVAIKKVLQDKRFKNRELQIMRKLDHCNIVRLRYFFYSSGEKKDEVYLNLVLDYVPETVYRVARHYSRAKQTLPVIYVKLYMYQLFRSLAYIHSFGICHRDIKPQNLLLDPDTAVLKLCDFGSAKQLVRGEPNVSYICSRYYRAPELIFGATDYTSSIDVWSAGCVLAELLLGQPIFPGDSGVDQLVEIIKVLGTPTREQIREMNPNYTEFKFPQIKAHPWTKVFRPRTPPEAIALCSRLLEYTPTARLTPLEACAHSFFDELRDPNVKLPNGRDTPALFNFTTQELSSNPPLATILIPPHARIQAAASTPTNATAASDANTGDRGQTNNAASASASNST

[5] = molecular target: Mitogen-activated protein kinase 1 (Homo sapiens) (UniProt P28482)
Chain of Mitogen-activated protein kinase 1 (Homo sapiens) (P28482 whole entry): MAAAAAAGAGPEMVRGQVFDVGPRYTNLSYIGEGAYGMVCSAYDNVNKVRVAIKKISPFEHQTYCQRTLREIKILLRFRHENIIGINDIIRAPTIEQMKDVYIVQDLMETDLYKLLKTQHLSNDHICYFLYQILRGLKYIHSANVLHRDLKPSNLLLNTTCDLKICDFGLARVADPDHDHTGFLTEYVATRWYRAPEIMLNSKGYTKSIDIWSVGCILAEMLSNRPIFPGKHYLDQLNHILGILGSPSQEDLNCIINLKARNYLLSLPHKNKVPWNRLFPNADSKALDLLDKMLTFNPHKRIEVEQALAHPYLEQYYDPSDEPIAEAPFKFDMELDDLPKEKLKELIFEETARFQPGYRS

[6] = molecular target: T1, Aurora kinase A (Homo sapiens) (UniProt O14965)
T1 sequence (whole entry): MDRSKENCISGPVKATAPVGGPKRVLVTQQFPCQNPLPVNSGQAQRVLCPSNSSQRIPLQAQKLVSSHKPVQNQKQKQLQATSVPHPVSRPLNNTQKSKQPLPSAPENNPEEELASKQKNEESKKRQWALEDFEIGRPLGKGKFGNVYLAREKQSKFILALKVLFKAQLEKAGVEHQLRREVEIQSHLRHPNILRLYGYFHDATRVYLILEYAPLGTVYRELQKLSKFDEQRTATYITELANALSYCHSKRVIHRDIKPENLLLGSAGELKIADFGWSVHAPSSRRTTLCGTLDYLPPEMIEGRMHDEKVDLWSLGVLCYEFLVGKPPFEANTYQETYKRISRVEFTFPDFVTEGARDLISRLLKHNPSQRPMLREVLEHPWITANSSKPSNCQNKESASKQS

Chain of Tyrosine-protein kinase ABL1 (Homo sapiens) (P00519 whole entry): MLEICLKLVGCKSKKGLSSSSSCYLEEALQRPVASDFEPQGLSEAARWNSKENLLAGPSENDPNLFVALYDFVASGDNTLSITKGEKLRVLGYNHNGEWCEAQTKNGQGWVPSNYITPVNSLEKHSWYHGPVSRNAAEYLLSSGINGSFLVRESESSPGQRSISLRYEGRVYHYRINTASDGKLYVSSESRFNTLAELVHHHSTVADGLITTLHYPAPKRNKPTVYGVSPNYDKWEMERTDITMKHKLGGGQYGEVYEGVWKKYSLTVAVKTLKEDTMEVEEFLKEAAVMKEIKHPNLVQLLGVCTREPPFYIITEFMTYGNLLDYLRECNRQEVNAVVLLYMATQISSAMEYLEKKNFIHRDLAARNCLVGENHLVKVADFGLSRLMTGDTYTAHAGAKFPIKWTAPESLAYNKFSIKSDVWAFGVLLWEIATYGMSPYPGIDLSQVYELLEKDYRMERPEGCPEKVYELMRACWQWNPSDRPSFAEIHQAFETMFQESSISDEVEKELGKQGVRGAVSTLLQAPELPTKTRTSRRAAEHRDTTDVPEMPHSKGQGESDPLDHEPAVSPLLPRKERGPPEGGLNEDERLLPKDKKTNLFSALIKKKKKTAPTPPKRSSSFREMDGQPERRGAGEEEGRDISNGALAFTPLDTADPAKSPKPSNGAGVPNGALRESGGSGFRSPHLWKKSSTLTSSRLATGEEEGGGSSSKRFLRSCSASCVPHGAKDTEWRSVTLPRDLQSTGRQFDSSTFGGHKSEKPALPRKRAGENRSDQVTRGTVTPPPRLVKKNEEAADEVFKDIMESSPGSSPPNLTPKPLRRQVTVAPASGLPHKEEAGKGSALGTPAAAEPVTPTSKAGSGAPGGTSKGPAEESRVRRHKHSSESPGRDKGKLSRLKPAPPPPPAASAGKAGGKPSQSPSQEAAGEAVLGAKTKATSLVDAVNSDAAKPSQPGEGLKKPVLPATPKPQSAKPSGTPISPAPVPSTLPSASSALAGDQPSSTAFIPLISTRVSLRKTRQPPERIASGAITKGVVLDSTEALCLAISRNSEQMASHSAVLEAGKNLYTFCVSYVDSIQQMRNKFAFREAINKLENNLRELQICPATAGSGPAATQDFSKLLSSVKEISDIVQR

SMILES	ΔTm [1]	ΔTm [2]	ΔTm [3]	ΔTm [4]	ΔTm [5]	ΔTm [6]
Nc1ncc2c(n1)-c1c([nH]c3ccc(C4CC4)cc13)CCCC2	0.19 °C	-0.43 °C	-0.06 °C	2.09 °C	0.41 °C	-0.12 °C
C[C@H](NC(=O)c1cnc2n1[C@](C)(Cc1ccc(C#N)cc1)C(=O)N2c1cc(Cl)c(F)c(Cl)c1)C(=O)NC1(c2ccccn2)CC1	0.04 °C	0.07 °C	0.77 °C	-3.42 °C	10.2 °C	0.19 °C
CCN(CC)C/C=C/C(=O)Nc1cc2c(Nc3ccc(F)c(Cl)c3)ncnc2cc1OCC1CC1	7.73 °C	-0.55 °C	0.34 °C	-0.95 °C	-0.24 °C	1.29 °C
CC1(C)Cc2nc(C3CCCC3)c([C@@H](F)c3ccc(C(F)(F)F)cc3)c(C3CCCCC3)c2[C@@H](O)C1	0 °C	1.04 °C	0.11 °C	0 °C	0.06 °C	-0.24 °C
COc1cc(C(=O)O)ncc1C#Cc1ccccc1NS(=O)(=O)c1cccc2c(N(C)C)ccnc12	0.14 °C	-0.3 °C	0.08 °C	-0.76 °C	0.42 °C	0.72 °C
Cn1cc(-c2cnc3ccc4ccc(CS(=O)(=O)NCc5ccccn5)cc4c(=O)c3c2)cn1	4.08 °C	0.66 °C	0.15 °C	1.66 °C	-0.33 °C	5.91 °C
COc1ccc(S(=O)(=O)N2CCOCC2)cc1Nc1ccc2c(n1)N(C1CCN(C)CC1)[C@H](C)C(=O)N2C	-0.01 °C	0.43 °C	0.44 °C	0.08 °C	0.18 °C	0 °C
CC[C@H](CC(=O)O)n1c(=O)c2ncccc2n(Cc2cn(C)c3cc(C)cc(C)c23)c1=O	-0.39 °C and 0.26 °C	0.68 °C and 0.96 °C	0.28 °C and -0.08 °C	-0.11 °C and -0.78 °C	0.08 °C and 0.23 °C	-0.13 °C and 0.01 °C
O=C(Nc1ccc(C(O)(C(F)(F)F)C(F)(F)F)cc1)c1ccc(C(F)(F)F)cc1	0.76 °C	1.61 °C	1.47 °C	-0.34 °C	0.19 °C	0 °C
CC(C)(O)CNC(=O)N1C(=O)N(c2cccc(C(F)(F)F)c2)C2=C(C(=O)CC2)[C@H]1c1ccc(C#N)cc1	0.05 °C	0.79 °C	0.12 °C	0.33 °C	-0.03 °C	0.08 °C
CCc1nc(-c2cccc(C)c2)c(-c2ccnc(NC(=O)c3ccccc3)c2)s1	1.26 °C	-1.36 °C	4.93 °C	-1.07 °C	-0.25 °C	-1.25 °C
CC(=O)c1ccc2c(c1)/C(=C(/Nc1cccc(C#N)c1)c1ccc3c(c1)OCCO3)C(=O)N2	6.24 °C	5.79 °C	1.02 °C	12 °C	0.75 °C	4.32 °C
CC(C)(O)CNC(=O)N1C(=O)N(c2cccc(C(F)(F)F)c2)C2=C(C(=O)CC2)[C@@H]1c1ccc(C#N)cc1	0.02 °C	0.61 °C	0.18 °C	-0.62 °C	0.17 °C	-0.16 °C
Cn1nc(-c2ccc(C(N)=O)cc2)c2ccccc2c1=O	0.66 °C	0.13 °C	0.57 °C	-0.19 °C	0.56 °C	0.43 °C
CCCCC[C@H](O)/C=C/[C@H]1[C@H](O)CC(=O)[C@@H]1CCCCCCC(=O)O	0.19 °C	0.43 °C	0.1 °C	-0.48 °C	0.29 °C	-0.09 °C
Cc1ccc(C(=O)Nc2cc(N3CCN(C)CC3)cc(C(F)(F)F)c2)cc1-n1cc(-c2cnn(C)c2C)nn1	12.9 °C	0.76 °C	1.19 °C	-0.67 °C	0.45 °C	0.76 °C
CCCCCCCC/C=C\CCCCCCCC(=O)NCCO	-1.47 °C	-0.92 °C	-0.85 °C	-2.08 °C	-1.79 °C	-2.91 °C
CCCCc1oc2ccccc2c1C(=O)c1cc(I)c(OCCN(CC)CC)c(I)c1	0.12 °C	0.14 °C	0.32 °C	-0.84 °C	0.02 °C	-1.66 °C
CC(=O)c1c(C)c2cnc(Nc3ccc(N4CCN(CCOCCOCCOCCNC(=O)COc5cccc6c5C(=O)N(C5CCC(=O)NC5=O)C6=O)CC4)cn3)nc2n(C2CCCC2)c1=O (stereo not given)	-0.65 °C	-0.26 °C	1.49 °C	1.18 °C	-1.16 °C	0.61 °C
CC(C)(c1ccc(OCc2cccc(COc3ccc(C(=N)N)cc3)c2)cc1)c1ccc(O[C@@H]2O[C@H](C(=O)O)[C@@H](O)[C@H](O)[C@H]2O)cc1	-2.82 °C	-1.86 °C	-5.29 °C	-4.59 °C	-6.63 °C	-5.6 °C
COc1c(NC(=O)c2cc3cccc(Oc4ccnc(C(=O)N5CCN(C)CC5)c4)c3n2C)cc(C(C)(C)C)cc1NS(C)(=O)=O	0.38 °C	-0.2 °C	0.73 °C	-0.6 °C	0.86 °C	-1.1 °C
Cc1nn(C)c(COc2ccc(N3CCN(S(=O)(=O)N(C)C)CC3)cc2)c1-c1cccc2c(CCCOc3cccc4ccccc34)c(C(=O)O)n(CCN3CCOCC3)c12	0.04 °C	0.39 °C	-0.73 °C	0 °C	-0.31 °C	0.6 °C
COc1cccc(Cn2cc(C(=O)Nc3ccc(C)c(S(=O)(=O)N4CCOCC4)c3)c(-c3ccc(C)cc3)n2)c1	4.84 °C	3.65 °C	-0.33 °C	1.92 °C	-3.66 °C	3.73 °C
C#Cc1cnc2[nH]cc(-c3cccc4c3CCN4C(=O)[C@@H]3CCCN3C#N)c2c1	5.17 °C	1.31 °C	2.51 °C	2.99 °C	0.55 °C	4.94 °C
Oc1c(CN2CCCC2)cc(COCc2ccccc2)c2cccnc12	0.07 °C	0.07 °C	1.22 °C	-0.76 °C	0.33 °C	-1.78 °C
